Pf growth 48h: P. falciparum growth inhibition at 48 hours (one generation) | P. falciparum luciferase growth in erythrocytes, 48 h | Potency, µM (doses to about 28.7 µM), for the others: at the top dose activity change, negative = inhibition, usual class: inhibitors | 5.9% of 310,000 active; note: potency is the fitted concentration of half-maximal effect; % is set by controls: 0 for no effect and ±100 for the full control effect
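Here the parasites carry a stable luciferase gene and grow inside erythrocytes in Albumax-based RPMI medium with compound for one erythrocytic cycle. Activity is scored as loss of luminescent signal.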
Pf growth 96h: inhibits malaria parasite growth, 96 h. Potency, µM (highest dose often 28.7 µM), inactives show top-dose activity change, negative = inhibition, actives largely listed as inhibitors. AID 504834. 6.9% of 320,000 active. P. falciparum luciferase reporter growth, 96 h; note: potency is the fitted concentration of half-maximal effect; % is set by controls: 0 for no effect and ±100 for the full control effect
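P. falciparum expressing integrated firefly luciferase, in erythrocytes at 2% hematocrit, 0.05% parasitemia, incubated with compounds 96 h at 37 C, 5% CO2. Growth inhibition read as loss of luminescence; two-generation exposure targets delayed-death apicoplast inhibitors.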
Shiga toxin inh: inhibitors of Shiga toxin in Vero cells; inhibition, % at 38.7 µM; AID 2315; 9.2% of 290,000 active; Vero cells, Shiga toxin protein synthesis inhibition reporter; in the data active = inhibition mostly above about 28%, no sharp cut-off; inactive = mostly below about 43%; note: 0% is about no effect
CHX counter: counter-screen for Shiga toxin inhibitors: cycloheximide protein synthesis inhibition; cell reporter, cycloheximide protein synthesis inhibition counterscreen; max response, %; 12% of 300,000 active; AID 2314; in the data active = max response mostly above about 13%, no sharp cut-off; inactive = mostly below about 14%; note: read at 38.3 µM for the half of the compounds with a filed dose; 0% is about no effect
NS1 function inh: blocks influenza NS1 protein function | 0.4% of 270,000 active | Potency, µM (titrated, usually from 46.1 µM), for inactives: at the top dose activity, positive = more growth | AID 2326; calls by dose curve; note: potency is the fitted concentration of half-maximal effect; actives are rising curves; nearly all actives have a fitted effect of over 50% in size
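Read-out: OD600 growth recovery of NS1-expressing budding yeast. Cells grown overnight at 30C in -URA glucose medium, washed, resuspended and diluted 1:100 in 2% galactose assay medium, pH 6.0. Same strain lacking NS1 served as positive control.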
* = called active by the depositor; i = inactive; ? = inconclusive; . = no result shown; [ ] = another dose, or the depositor's remark. Hits are enriched below; roughly 21% of the tested compounds scored in any of these assays. Unless noted, calls come from the whole dose curve; as a rule, active = well fitted inhibition curve with a large enough effect; inconclusive = small, poorly fitted or top-dose-only effect, or another doubt; inactive = no such curve, though single readings can be large or run the other way.

SMILES | Pf growth 48h | Pf growth 96h | Shiga toxin inh | CHX counter | NS1 function inh
COc1ccccc1NC(=O)Cn1c(=O)n(C)c(=O)c2sc3c(c21)COC(C)(C)C3 | ? | -18.8% | 2.4 | 9.9 | 2.6%
Cc1cc(=O)n2nc(N3CCC(C(=O)NCCC4=CCCCC4)CC3)sc2n1 | . | . | . | . | 4.3%
COc1ccc(-c2nc(CSCC(=O)NCc3ccc4c(c3)OCO4)c(C)o2)cc1OC | -28.9% | ? | 23.9 | 14.2 | -7.2%
CN(C)CCCNC(=O)c1ccc(-c2cc(O)c3ncccc3c2)cc1 | 10.4µM* | 6.57µM* | . | . | .
CCc1ccc2nc(SCC(=O)Nc3ccccc3N3CCOCC3)c(C#N)cc2c1 | 9.28µM* | -53.6% | 5.8 | 5.1 | -41.6%
Cc1nc(C)c(-c2ccc(SCc3ccc(Cl)cc3)nn2)s1 | 11.9% | 1.3% | 9.0 | 1.7 | -1.8%
O=C(NC(=S)Nc1ccc(N2CCCCC2)c(Cl)c1)c1ccc2c(c1)OCCO2 | ? | ? | -1.9 | -4.4 | 13.0%
CN(CC(=O)NNC(=O)CNC(=O)c1cccs1)S(=O)(=O)c1ccc(Cl)cc1 | 3.2% | 13.8% | . | . | .
Cc1ccc(C(=O)N/N=C\c2sccc2C)cn1 | 123.0% | ? | 73.4* | 34.1* | -2.7%
O=C(Nc1ncccc1O)c1cccc(S(=O)(=O)N2CCN(c3ccc(F)cc3)CC2)c1 | -21.4% | ? | . | . | .
Cc1cccc(N(C(=O)c2snc(C(N)=O)c2N)C(C(=O)NCC2CCCO2)c2ccc(N(C)C)cc2)c1C (configuration not stated) | ? | 7.38µM* | 12.3 | -3.9 | 2.8%
O=C1/C(=C/c2ccncc2)N=C2CCCCCN12 | -8.1% | 23.4% | -5.8 | 11.4 | 9.6%
O=[N+]([O-])c1ccccc1/C=N/N1CCN(c2ccncc2S(=O)(=O)N2CCCCC2)CC1 | 11.7µM* | 2.33µM* | 5.2 | 7.7 | 21.7%
c1ccc2[nH]c(NCCCc3cnc[nH]3)nc2c1 | . | . | -8.9 | 13.3 | .
O=C(Oc1ccc(-c2cnc3ccccc3n2)cc1)c1cc([N+](=O)[O-])ccc1Cl | i | i | 82.6* | 48.3* | -1.9%
N#C/C(=C/c1ccc(N2CCOCC2)c([N+](=O)[O-])c1)C(N)=O | 1.4% | . | -28.6 | -1.7 | 4.7%
N#Cc1ccc(COn2nnc3ccccc32)cc1 | 0.0% | 45.1% | 33.3 | 30.6* | -5.8%
Clc1ccc(CO/N=C/c2cccs2)cc1 | ? | 0.1% | 1.2 | 0.6 | 0.4%
CCCCCNS(=O)(=O)c1cc(C)ccc1OC | -11.2% | 11.7µM* | 3.4 | -1.0 | -1.3%
O=C(Nc1nccs1)c1cccc(S(=O)(=O)N2CCCC2)c1 | 0.6% | 79.3% | 4.4 | 7.1 | ?
CCOC(=O)Cn1nnc(-c2ccc([N+](=O)[O-])cc2)n1 | 21.6% | -16.3% | 14.0 | 10.7* | -0.8%
COc1cc(C(=O)Nc2ccc(NC(=O)c3ccco3)nc2)cc(OC)c1OC | ? | . | -11.9 | -3.1 | -5.3%
COc1ccc([N+](=O)[O-])cc1N(CC(=O)N1CCCC1)S(C)(=O)=O | 13.5% | ? | -3.7 | -2.4 | 1.7%
CC1CCCCN1C(=O)COc1ccc(F)cc1 (configuration not stated) | 18.2% | ? | 25.7 | 11.0 | 0.7%
CCN(CC)S(=O)(=O)c1ccc(N2CCN(C)CC2)c(NC(=O)c2cc(=O)c3ccccc3o2)c1 | 0.0% | -16.9% | -12.9 | 0.6 | 8.6%
SMILES | Pf growth 48h | Pf growth 96h | Shiga toxin inh | CHX counter | NS1 function inh
CCN(CC)C(=O)CSc1nnc2nnc3cc(Cl)ccc3n12 | 4.65µM* | 7.38µM* | 3.0 | 0.9 | -45.9%
CCCCCCCCCCn1c2c(c(=N)c3c1CCC3)CCC2 | 0.262µM* | 0.117µM* | -27.8 | -3.5 | -165.2%
Oc1ccc(/C=N/Nc2ccc(Cl)nn2)cc1O | 30.8% | ? | 35.9 | 39.2* | 8.4%
O=C(NN=C1CCCCCC1)c1cc2ccccc2cc1O | ? | 4.7% | 17.7 | 7.6 | 7.5%
COc1ccc(S(=O)(=O)NNC(=O)C2Cc3c(ccc4ccccc34)O2)cc1 (configuration not stated) | 36.1% | 58.6% | -9.4 | -3.3 | 7.3%
C/C(=N\Nc1cc(C(F)(F)F)ccc1Cl)c1ccncc1 | ? | ? | 2.1 | -3.4 | -3.9%
CCOC(=O)N/N=C(C)/C=C/c1ccccc1 | 0.1% | ? | 16.0 | 27.6* | -7.0%
NS(=O)(=O)c1ccc(CCNc2ccccc2[N+](=O)[O-])cc1 | 57.0% | 33.2% | 76.8* | 36.0* | 0.6%
COc1cccc(OC)c1C(=O)Nc1nc2ccc(S(C)(=O)=O)cc2s1 | -2.2% | 14.9% | -14.3 | -2.8 | 2.5%
CCOC(=O)c1cnn(C(=O)c2ccccc2)c1N | 24.1% | 13.2% | 11.5 | 10.6 | 31.6%
O=C(COC(=O)c1c2c(nc3ccccc13)CCCC2)Nc1ccc2c(c1)OCO2 | ? | 10.4µM* | 23.3 | 13.7 | -46.5%
CCOc1ccc(S(=O)(=O)Nc2cccc(-c3ccc(N4CCCCCC4)nn3)c2)cc1 | 29.0% | 11.9% | 41.4* | 24.8* | -3.8%
Cc1ccc(/C=N/N2CCCCC2)o1 | 30.1% | 41.0% | 56.1* | 38.5* | .
CCN(CC)CCN(C(=O)c1cc2c(ccc3ccccc32)oc1=O)c1nc2cc3c(cc2s1)OCCO3 | 93.9% | -14.6% | 11.4 | 21.3* | -7.4%
CCN(CC)c1ccc(N=Cc2ccc([N+](=O)[O-])o2)cc1 | 1.65µM* | 2.94µM* | 138.6* | 56.9* | -36.9%
CC(=O)Nc1ccc(C(=O)NNC(=O)c2cccc(C)c2)cc1 | 21.8% | 14.1% | 12.2 | 1.6 | -9.9%
BrC(=C\c1ccccc1)/C=N/N1CCN(c2ccccc2)CC1 | 29.6% | 21.6% | 45.5 | 14.3 | -2.9%
CC(=O)COc1cc2c(-c3cc4ccccc4o3)cc(=O)oc2cc1C | 0.0% | ? | 16.1 | -1.7 | -6.8%
Cc1ccc(Cn2nnc3c(=O)[nH]c(C4CCN(S(=O)(=O)c5ccc(C)cc5)CC4)nc32)cc1 | . | -12.5% | -5.2 | -0.6 | ?
O=C(Nc1cnn(Cc2ccccc2)c1)c1nc2ncccn2n1 | 84.0% | 2.62µM* | 46.4* | 38.0* | -0.4%
COc1cccc(C(C(=O)NCC2CCCO2)N(C(=O)Cn2nnc3ccccc32)c2ccc(NC(C)=O)cc2)c1OC (configuration not stated) | ? | 17.0% | -6.8 | -0.9 | -16.5%
CC1=NN(C(=O)CSCc2ccccc2)C(O)(c2ccc(Cl)cc2)C1 (configuration not stated) | -27.8% | 11.7µM* | -5.4 | -2.2 | -2.4%
CCCn1c2ccccc2c2cnn(CC(=O)NCCCN3CCCC(C)C3)c(=O)c21 (configuration not stated) | -13.3% | 14.7µM* | -8.2 | -6.2 | -3.3%
COc1ccc(OC)c(CNc2ccc3c(c2)CCC3)c1 | ? | 10.4µM* | 65.8* | 43.0* | 10.9%

Assay outcomes deposited in PubChem by National Center for Advancing Translational Sciences (NCATS).
